KCNQ2 inh: inhibitors of rat KCNQ2 potassium channel. O88943. 1.1% of 310,000 active. B-score at 10 µM. CHO-K1 KCNQ2, FluxOR thallium flux, 20 min; hits give low values;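 active = fluorescence ratio B-score at most minus 3 library SDs, with starting brightness B-score within 2 library SDs, cut at about -5.5 in these data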
KCNQ2 pot: potentiators of rat KCNQ2 potassium channel | B-score at 10 µM | CHO-K1 KCNQ2, FluxOR thallium flux fluorescence; hits give high values | O88943 | AID 2239 | 0.54% of 310,000 active;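 active = fluorescence ratio B-score at least 3 SD of library B-scores, with initial fluorescence B-score within 3 of them, cut at about 5.3 in these data; same plate scores as AID 2156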;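 also: B-score of peak minus minimum over baseline fluorescence ratio after K+ and Tl+ stimulus; positive B-score means potentiation of KCNQ2 with more thallium influx and brighter signal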
Kir21 conf inh: confirmation of mouse Kir2.1 potassium channel inhibitors. shares compounds with KCNQ2 pot. Kir2.1-expressing cells, FluxOR thallium flux fluorescence; hits give low values. 41% of 2,300 active. Tl flux remaining, % of negative control (hits give low values), % at 10 µM;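 active = Primary-screen hit whose thallium flux fell at least 3 control SD below untreated wells in both duplicates, with normal baseline fluorescence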
HEK293 ctr: alters thallium flux in parental HEK293 cells, Kir2.1 counter-screen | FluxOR thallium flux fluorescence; 0% = unstimulated blank wells | FluxOR signal as % of negative control (100 = no effect), % at 10 µM | shares compounds with KCNQ2 pot | AID 2105 | 19% of 2,300 active;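 active = dye signal at least 3 control SD above or below untreated wells in both duplicates, raw fluorescence within 3, either direction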;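 also: percent is based on the flux ratio of peak minus minimum fluorescence over baseline F0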
CHO-K1 Tl ctr: alters thallium flux in parental CHO-K1 cells, KCNQ2 counter-screen; shares compounds with KCNQ2 pot; FluxOR thallium flux fluorescence; zero = vehicle mean+3SD, 100% = vehicle-minus-blank window; activity increase over 3SD of controls, % at 10 µM; 43% of 1,200 active;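 active = signal rise of at least 3 SD above the untreated control mean, in both duplicate wells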;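 also: counter screen of KCNQ2 potentiator hits so any rise reflects channel-independent effects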
KCNQ1 pot spec: human KCNQ1 counter-target activity of KCNQ2 potentiators; 28% of 1,200 active; shares compounds with KCNQ2 pot; activation over 3SD threshold, % at 10 µM; CHO KCNQ1 stable, FluxOR thallium flux fluorescence; beyond 3SD, as % of vehicle-control signal; AID 2283;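 active = fluorescence ratio rise of at least 3 SD of vehicle wells above their mean, in both replicate wells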
KCNQ2 pot conf: rat KCNQ2 channel potentiator confirmation. CHO-KCNQ2 cells, FluxOR thallium flux fluorescence. potentiation, less the hit threshold, % at 10 µM. shares compounds with KCNQ2 pot. 68% of 1,200 active;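 active = fluorescence ratio rising 3 SD or more over the vehicle control mean in both replicates, plus primary screen hit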;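 also: peak minus minimum thallium fluorescence divided by baseline after K/Tl stimulus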
Kir21 spec: tests whether KCNQ2 potentiators also affect mouse Kir2.1; HEK293 Kir2.1, FluxOR thallium flux fluorescence; activity over 3SD threshold, % at 10 µM; 2% of 1,200 active; shares compounds with KCNQ2 pot;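 active = fluorescence ratio rise of at least 3 SD above the vehicle-control mean, seen in both replicates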
KCNQ2 W236L pot: KCNQ2 potentiators acting on retigabine-insensitive rat KCNQ2 W236L mutant; shares compounds with KCNQ2 pot; CHO KCNQ2-W236L, automated patch clamp current; current increase over 3SD of negative controls (%), hits give high values, % at 25 µM; 10% of 940 active; AID 2558;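 active = current increase at least 3 SD of the untreated controls above them in both duplicate recordings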
Target sequence (O88943 whole entry W236L, looked up): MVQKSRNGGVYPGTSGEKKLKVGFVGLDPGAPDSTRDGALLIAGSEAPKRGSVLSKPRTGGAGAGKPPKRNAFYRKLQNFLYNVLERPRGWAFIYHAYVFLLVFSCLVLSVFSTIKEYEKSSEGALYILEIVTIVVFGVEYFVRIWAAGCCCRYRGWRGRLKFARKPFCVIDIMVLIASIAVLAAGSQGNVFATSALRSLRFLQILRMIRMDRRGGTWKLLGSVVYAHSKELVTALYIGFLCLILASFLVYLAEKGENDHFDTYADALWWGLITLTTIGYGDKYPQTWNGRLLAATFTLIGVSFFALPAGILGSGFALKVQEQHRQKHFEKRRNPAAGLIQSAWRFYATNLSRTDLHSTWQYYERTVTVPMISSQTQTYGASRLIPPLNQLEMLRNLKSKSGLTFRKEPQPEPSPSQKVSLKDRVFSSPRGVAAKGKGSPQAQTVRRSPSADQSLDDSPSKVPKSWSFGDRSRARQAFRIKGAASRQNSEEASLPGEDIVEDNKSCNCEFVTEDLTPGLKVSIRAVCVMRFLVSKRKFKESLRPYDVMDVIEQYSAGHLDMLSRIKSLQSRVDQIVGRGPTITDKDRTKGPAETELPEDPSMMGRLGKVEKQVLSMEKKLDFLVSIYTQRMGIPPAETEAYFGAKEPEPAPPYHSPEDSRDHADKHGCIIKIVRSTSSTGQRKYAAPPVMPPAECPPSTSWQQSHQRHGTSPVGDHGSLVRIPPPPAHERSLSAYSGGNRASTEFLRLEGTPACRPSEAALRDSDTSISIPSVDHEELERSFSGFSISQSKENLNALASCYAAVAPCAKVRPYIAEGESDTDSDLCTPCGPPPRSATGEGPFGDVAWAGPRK
Hits are given with their value; . = inactive; / = no result shown. Most compounds without a hit are left out; they make up all but 1.6% or so of the library.

SMILES	KCNQ2 inh	KCNQ2 pot	Kir21 conf inh	HEK293 ctr	others
Cc1cc2cccc(C)c2nc1SCC(=O)NC1CCCCC1	.	13	.	.	CHO-K1 Tl ctr=.;KCNQ1 pot spec=.;KCNQ2 pot conf=0.3;Kir21 spec=.;KCNQ2 W236L pot=.
CSCc1ccc(C(=O)N2CCCC(Nc3ccc(F)cc3)C2)o1 (stereo not given)	.	/	50%	.
C/C(=N\NC(=O)c1cc2ccccc2cc1O)c1ccccn1	.	5.9	.	166%	CHO-K1 Tl ctr=.;KCNQ1 pot spec=3.0;KCNQ2 pot conf=.;Kir21 spec=.
Cc1ccc(/C=N/Nc2nc(C(C)(C)C)cs2)o1	.	6.92	.	70.5%	CHO-K1 Tl ctr=.;KCNQ1 pot spec=.;KCNQ2 pot conf=.;Kir21 spec=.;KCNQ2 W236L pot=.
CCS(=O)(=O)N1CCCC(C(=O)NCc2cccc(OC)c2)C1 (stereo not given)	.	.	/	/
O=C(Nc1cc(=O)[nH]c(=O)[nH]1)c1cc(Cl)ccc1Cl	.	/	/	/
COc1cccc(CNc2ccc3[nH]c(=O)[nH]c3c2)c1OCc1ccccc1Cl	.	.	/	/
CS(=O)(=O)N(CC(=O)Nc1ccc(S(=O)(=O)N2CCCC2)cc1)c1cccc(F)c1	.	.	/	/
CCC(OC(=O)CN1C(=O)C(=O)c2ccccc21)C(=O)Nc1ccccc1OC (stereo not given)	.	/	/	/
Cc1cc(Cl)ccc1OCC(=O)NC(=S)Nc1ccccc1N1CCOCC1	.	/	/	/
c1ccc(CCNc2ncnc3ccccc23)cc1	.	/	/	/
CS(=O)(=O)N1CCC(C(=O)NNC(=O)Nc2ccc(F)c(Cl)c2)CC1	.	.	/	/
O=C(CN1C(=O)NC2(CCCCC2)C1=O)N1CCN(S(=O)(=O)c2ccc(F)cc2)CC1	.	.	/	/
Oc1c(Br)cc(Br)cc1C=Nc1ccc2[nH]ncc2c1	.	14	.	.	CHO-K1 Tl ctr=11;KCNQ1 pot spec=.;KCNQ2 pot conf=20;Kir21 spec=.;KCNQ2 W236L pot=10%
CC1(CCC(=O)N2CCCC(Nc3ccc(F)cc3)C2)CC1 (stereo not given)	.	/	51%	.
Cc1ccc(C(=O)NCCCc2ccccc2)c(Cl)c1	.	/	/	/
CCCOc1cccc(C(=O)NC(=S)Nc2cccc(C(F)(F)F)c2)c1	.	/	/	/
CN1CCN(CC(O)(c2ccc(Cl)cc2)c2ccc(Cl)cc2)CC1	.	/	50.5%	.
O=C(Cn1nnc2c(cnn2-c2ccccc2)c1=O)NCc1cccs1	.	/	/	/
Cc1ccc(C(CCNC(C)c2cccs2)c2ccco2)cc1 (stereo not given)	.	/	35.5%	.
CCOC(=O)c1c(NC(=O)CN2CCN(C(=O)c3ccco3)CC2)sc2c1CCCC2	.	.	.	.
Cc1noc(C)c1CSCC(=O)Nc1nnc(CC(C)C)s1	.	/	/	/
CN1CCc2c(n(CC(O)CNCc3ccccc3)c3ccccc23)C1=O (stereo not given)	.	/	71.5%	.
CCOC(=O)c1c(-c2ccccc2)oc2ccc(OC(C)C(=O)O)cc12 (stereo not given)	.	/	/	/
CCOc1cc(CNCCO)cc(Br)c1OCc1cccs1	.	.	23.0%	.
SMILES	KCNQ2 inh	KCNQ2 pot	Kir21 conf inh	HEK293 ctr	others
COc1ccccc1NC(=O)COc1ccc2ccccc2c1	.	/	/	/
CCS(=O)(=O)n1nc(-c2ccccc2)nc1NCc1ccco1	.	.	/	/
CC1(O)c2ccccc2C(=O)N1Cc1ccccc1 (stereo not given)	.	.	/	/
Cc1cccc(Oc2ccccc2NC(=O)CN2C(=O)NC3(CCCC3)C2=O)c1	.	.	/	/
CCOC(=O)c1c(NS(=O)(=O)Cc2ccccc2)sc2c1CCCC2	.	/	.	338%
CC(C(=O)NCCCc1ccccc1)n1cccc1C(=O)c1ccccc1 (stereo not given)	.	/	64%	.
Cc1cccc(CC(=O)NCCn2c(C)cc3ccccc32)c1	.	6.89	.	.	CHO-K1 Tl ctr=87.3;KCNQ1 pot spec=.;KCNQ2 pot conf=17.2;Kir21 spec=.;KCNQ2 W236L pot=.
CCN(CC)CCN(C(=O)c1ccc(C(C)=O)cc1)c1nc2ccc(Cl)cc2s1	.	/	/	/
Cn1c(C(=O)N(Cc2ccccc2)Cc2cccs2)cc2sccc21	.	/	/	/
O=Cc1sc([O-])nc1-[n+]1ccc2ccccc2c1	.	/	/	/
C=CCn1c(OCc2ccccc2)n[nH]c1=S	.	.	/	/
COc1cccc(CNS(=O)(=O)/C=C/c2ccc3c(c2)OCO3)c1	.	/	/	/
FC(F)(F)c1ccc(-c2nnc(-c3ccccn3)c(-c3ccccn3)n2)nc1	.	.	/	/
CCC(=O)c1ccc(OCC(O)CNCc2ccc(F)cc2)cc1 (stereo not given)	.	.	/	/
CCOC(=O)c1ccc(NC(=O)COc2ccc(S(=O)(=O)NC(C)CC)cc2)cc1 (stereo not given)	.	.	/	/
CCOc1cc(/C=N/NC(=O)C(C)Sc2ccccc2)ccc1O (stereo not given)	.	.	/	/
CCc1ccc(NC(=O)C(=O)NNC(=O)c2cccc(OC)c2)cc1	.	6.4	.	196%	CHO-K1 Tl ctr=5.0;KCNQ1 pot spec=.;KCNQ2 pot conf=4.9;Kir21 spec=.;KCNQ2 W236L pot=.
CCN(CC)CC(O)CN(c1ccccc1)S(=O)(=O)c1ccc2ccccc2c1 (stereo not given)	.	.	/	/
O=[N+]([O-])c1cc(Cl)cc(/C=N/NC(=S)Nc2ccc(S(=O)(=O)N3CCOCC3)cc2)c1O	.	18	.	.	CHO-K1 Tl ctr=3.6;KCNQ1 pot spec=.;KCNQ2 pot conf=39;Kir21 spec=.;KCNQ2 W236L pot=3.7%
CCN(CC)CCCN(C(=O)c1ccc(OC)cc1)c1nc(-c2ccc(OC)cc2)cs1	.	.	77.5%	.
CCSc1nnc(NC(=O)CC(C)C)s1	.	.	.	.
COc1ccccc1NC(=O)CNC(=O)Cn1cnc2sc(C)c(C)c2c1=O	.	/	/	/
CCOc1ccc(CCNC(=O)COC(=O)CCc2cc(OC)c(OC)c(OC)c2)cc1OCC	.	.	/	/
Cc1cc(-n2c(C)cc(C(=O)CCl)c2C)no1	.	.	/	/
CCc1ccc(OCc2n[nH]c(=S)n2C(C)CCCC(C)C)cc1 (stereo not given)	.	.	/	/
SMILES	KCNQ2 inh	KCNQ2 pot	Kir21 conf inh	HEK293 ctr	others
Fc1ccc(CN2CCCN(Cc3nc(-c4ccc5c(c4)OCO5)no3)CC2)cc1	.	/	44.5%	.
Cc1ccc(S(=O)(=O)NCCC(=O)N2CCCCCC2)cc1	.	.	/	/
O=C1C2C3C=CC(C3=C(c3ccccc3)c3ccccc3)C2C(=O)N1Cc1ccccc1 (stereo not given)	.	/	/	/
COc1nc(OC)nc(Oc2ccc(Cl)cc2[N+](=O)[O-])n1	.	/	/	/
COc1ccc(CC(=O)Nc2ccccc2N2CCCCC2)cc1OC	.	/	.	77.5%
Cc1ccc(Oc2ccccc2NC(=O)CN2C(=O)NC3(CCCC3)C2=O)cc1	.	6.35	.	.	CHO-K1 Tl ctr=26.0;KCNQ1 pot spec=22.3;KCNQ2 pot conf=13.2;Kir21 spec=.;KCNQ2 W236L pot=.
N#Cc1c(-n2cccc2/C=N/O)sc2c1CCCC2	.	/	46%	.
CC(NC(=O)COC(=O)C1CCC1)c1ccccc1 (stereo not given)	.	/	/	/
Cc1ccc(C(=O)N2CCN(Cc3ccc4c(c3)OCO4)CC2)o1	.	.	/	/
CN(Cc1ccccc1)C(=O)N1CCOCC1	.	/	/	/

Source: PubChem BioAssay (Johns Hopkins Ion Channel Center)
